# Experimental data reported in ChEMBL document CHEMBL2218924, “A broad activity screen in support of a chemogenomic map for kinase signalling research and drug discovery” (Biochem J, 2013).
# Key:
# [1] = target: T1, Ephrin type-A receptor 3 (Homo sapiens) (UniProt P29320); conditions: at 10 µM
# T1 sequence (whole entry): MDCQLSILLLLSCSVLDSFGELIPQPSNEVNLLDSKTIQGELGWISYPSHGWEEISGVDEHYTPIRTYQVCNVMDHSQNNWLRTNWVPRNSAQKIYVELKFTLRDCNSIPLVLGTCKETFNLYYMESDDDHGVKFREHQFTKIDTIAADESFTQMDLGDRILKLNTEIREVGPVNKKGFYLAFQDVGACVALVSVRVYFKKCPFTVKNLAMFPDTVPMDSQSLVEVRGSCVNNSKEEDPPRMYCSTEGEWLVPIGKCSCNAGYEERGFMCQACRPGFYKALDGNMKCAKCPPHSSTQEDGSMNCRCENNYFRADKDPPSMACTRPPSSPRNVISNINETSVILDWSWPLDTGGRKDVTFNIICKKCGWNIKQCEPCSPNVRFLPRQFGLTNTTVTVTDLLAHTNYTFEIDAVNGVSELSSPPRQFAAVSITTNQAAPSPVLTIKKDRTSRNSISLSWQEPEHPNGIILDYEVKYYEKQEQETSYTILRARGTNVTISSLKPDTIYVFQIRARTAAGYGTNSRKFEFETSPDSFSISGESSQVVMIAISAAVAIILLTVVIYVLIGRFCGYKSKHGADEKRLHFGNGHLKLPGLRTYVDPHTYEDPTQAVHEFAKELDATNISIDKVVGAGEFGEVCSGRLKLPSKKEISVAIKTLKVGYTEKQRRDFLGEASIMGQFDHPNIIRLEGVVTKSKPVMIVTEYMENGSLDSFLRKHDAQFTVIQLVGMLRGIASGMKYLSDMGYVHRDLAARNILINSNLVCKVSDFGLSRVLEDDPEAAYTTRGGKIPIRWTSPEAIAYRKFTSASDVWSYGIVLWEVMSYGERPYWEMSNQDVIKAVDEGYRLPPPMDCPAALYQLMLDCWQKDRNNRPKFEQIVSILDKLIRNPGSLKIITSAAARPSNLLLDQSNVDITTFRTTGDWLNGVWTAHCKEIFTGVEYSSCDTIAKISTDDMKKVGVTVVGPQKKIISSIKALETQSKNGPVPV
# [2] = target: Ephrin type-A receptor 4 (Homo sapiens) (UniProt P54764); conditions: at 10 µM
# [3] = target: Ephrin type-A receptor 5 (Homo sapiens) (UniProt P54756); conditions: at 1 µM
# [4] = target: Ephrin type-A receptor 5 (Homo sapiens) (UniProt P54756); conditions: at 10 µM
# [5] = target: T2, Ephrin type-A receptor 8 (Homo sapiens) (UniProt P29322); conditions: at 1 µM
# T2 sequence (whole entry): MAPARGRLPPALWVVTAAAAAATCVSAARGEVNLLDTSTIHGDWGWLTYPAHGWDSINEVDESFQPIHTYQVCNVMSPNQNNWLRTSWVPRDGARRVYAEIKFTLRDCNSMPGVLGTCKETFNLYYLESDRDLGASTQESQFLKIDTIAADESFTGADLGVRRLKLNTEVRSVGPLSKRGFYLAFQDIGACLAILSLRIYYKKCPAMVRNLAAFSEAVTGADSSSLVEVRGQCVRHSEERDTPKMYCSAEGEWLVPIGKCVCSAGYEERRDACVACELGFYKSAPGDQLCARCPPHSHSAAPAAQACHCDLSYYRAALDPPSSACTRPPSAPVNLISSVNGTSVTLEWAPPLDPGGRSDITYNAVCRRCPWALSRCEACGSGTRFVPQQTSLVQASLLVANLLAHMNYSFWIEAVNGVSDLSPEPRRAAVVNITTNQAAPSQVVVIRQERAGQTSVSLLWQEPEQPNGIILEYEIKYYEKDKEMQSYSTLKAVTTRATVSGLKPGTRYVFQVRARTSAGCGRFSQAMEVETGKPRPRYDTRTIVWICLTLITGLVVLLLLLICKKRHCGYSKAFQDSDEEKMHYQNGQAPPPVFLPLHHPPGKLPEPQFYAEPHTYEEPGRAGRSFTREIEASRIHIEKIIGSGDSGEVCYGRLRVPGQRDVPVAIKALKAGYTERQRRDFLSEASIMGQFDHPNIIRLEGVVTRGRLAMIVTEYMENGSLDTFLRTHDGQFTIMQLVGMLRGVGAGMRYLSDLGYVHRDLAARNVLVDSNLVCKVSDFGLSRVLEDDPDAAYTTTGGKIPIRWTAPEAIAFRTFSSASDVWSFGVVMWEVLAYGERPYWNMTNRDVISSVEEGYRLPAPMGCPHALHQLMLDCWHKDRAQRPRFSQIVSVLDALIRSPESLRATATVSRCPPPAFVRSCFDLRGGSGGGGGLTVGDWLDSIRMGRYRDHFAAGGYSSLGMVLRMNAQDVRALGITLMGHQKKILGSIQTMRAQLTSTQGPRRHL
# [6] = target: T2, Ephrin type-A receptor 8 (Homo sapiens); conditions: at 10 µM
# [7] = target: T3, Ephrin type-B receptor 2 (Homo sapiens) (UniProt P29323); conditions: at 1 µM
# T3 sequence (whole entry): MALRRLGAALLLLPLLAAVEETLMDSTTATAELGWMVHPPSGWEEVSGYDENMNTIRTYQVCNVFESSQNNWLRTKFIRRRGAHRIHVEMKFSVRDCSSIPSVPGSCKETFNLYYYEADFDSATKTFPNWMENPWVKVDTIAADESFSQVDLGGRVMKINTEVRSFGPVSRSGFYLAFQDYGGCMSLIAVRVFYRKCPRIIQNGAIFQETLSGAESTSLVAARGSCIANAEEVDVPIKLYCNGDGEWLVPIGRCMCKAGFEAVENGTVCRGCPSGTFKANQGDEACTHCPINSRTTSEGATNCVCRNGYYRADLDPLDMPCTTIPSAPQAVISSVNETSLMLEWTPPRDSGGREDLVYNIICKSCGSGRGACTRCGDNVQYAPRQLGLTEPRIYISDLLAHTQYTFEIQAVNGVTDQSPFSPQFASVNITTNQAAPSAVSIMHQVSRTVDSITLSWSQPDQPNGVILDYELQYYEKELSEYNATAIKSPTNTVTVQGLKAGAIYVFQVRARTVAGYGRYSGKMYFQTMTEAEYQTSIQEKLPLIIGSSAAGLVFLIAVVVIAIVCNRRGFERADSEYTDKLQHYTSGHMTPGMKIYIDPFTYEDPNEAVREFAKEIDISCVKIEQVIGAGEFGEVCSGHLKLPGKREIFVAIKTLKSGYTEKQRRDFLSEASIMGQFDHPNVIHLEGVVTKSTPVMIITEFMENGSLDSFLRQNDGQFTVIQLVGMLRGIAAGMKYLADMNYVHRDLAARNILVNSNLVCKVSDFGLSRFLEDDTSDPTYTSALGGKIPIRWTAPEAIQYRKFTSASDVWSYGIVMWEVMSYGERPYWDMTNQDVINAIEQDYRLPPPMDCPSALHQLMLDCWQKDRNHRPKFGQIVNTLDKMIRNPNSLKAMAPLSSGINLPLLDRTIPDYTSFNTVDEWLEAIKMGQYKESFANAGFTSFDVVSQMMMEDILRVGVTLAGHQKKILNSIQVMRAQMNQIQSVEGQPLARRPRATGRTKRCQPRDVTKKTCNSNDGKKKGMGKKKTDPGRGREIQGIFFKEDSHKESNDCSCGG
# [8] = target: T3, Ephrin type-B receptor 2 (Homo sapiens); conditions: at 10 µM
# [9] = target: T4, Ephrin type-B receptor 3 (Homo sapiens) (UniProt P54753); conditions: at 1 µM
# T4 sequence (whole entry): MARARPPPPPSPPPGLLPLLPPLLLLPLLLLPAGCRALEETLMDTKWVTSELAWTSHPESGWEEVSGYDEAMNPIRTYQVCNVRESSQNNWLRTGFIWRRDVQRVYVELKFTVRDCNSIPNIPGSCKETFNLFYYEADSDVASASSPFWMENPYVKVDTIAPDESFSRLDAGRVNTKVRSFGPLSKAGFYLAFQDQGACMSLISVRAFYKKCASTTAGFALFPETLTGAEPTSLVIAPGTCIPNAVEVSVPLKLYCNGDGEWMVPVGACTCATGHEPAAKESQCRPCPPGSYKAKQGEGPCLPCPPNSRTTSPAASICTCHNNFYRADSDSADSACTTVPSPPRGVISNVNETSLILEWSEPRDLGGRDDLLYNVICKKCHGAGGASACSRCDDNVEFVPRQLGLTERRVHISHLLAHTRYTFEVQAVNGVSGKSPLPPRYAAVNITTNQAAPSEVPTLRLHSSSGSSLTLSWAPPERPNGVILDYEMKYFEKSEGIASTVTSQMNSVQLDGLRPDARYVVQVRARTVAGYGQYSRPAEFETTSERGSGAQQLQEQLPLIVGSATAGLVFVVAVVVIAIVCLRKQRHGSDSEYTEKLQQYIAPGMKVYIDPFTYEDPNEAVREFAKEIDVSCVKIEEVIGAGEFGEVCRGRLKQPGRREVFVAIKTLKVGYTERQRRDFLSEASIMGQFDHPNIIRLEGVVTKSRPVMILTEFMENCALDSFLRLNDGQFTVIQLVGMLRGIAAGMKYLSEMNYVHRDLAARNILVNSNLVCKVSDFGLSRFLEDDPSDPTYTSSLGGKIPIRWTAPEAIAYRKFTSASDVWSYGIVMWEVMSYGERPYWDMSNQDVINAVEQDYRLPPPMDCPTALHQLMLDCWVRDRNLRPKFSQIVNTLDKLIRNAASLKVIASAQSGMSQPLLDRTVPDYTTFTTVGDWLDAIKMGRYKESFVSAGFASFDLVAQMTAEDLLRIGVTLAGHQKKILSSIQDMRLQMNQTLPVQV
# [10] = target: T4, Ephrin type-B receptor 3 (Homo sapiens); conditions: at 10 µM
# [11] = target: T5, Ephrin type-B receptor 4 (Homo sapiens) (UniProt P54760); conditions: at 1 µM
# T5 sequence (whole entry): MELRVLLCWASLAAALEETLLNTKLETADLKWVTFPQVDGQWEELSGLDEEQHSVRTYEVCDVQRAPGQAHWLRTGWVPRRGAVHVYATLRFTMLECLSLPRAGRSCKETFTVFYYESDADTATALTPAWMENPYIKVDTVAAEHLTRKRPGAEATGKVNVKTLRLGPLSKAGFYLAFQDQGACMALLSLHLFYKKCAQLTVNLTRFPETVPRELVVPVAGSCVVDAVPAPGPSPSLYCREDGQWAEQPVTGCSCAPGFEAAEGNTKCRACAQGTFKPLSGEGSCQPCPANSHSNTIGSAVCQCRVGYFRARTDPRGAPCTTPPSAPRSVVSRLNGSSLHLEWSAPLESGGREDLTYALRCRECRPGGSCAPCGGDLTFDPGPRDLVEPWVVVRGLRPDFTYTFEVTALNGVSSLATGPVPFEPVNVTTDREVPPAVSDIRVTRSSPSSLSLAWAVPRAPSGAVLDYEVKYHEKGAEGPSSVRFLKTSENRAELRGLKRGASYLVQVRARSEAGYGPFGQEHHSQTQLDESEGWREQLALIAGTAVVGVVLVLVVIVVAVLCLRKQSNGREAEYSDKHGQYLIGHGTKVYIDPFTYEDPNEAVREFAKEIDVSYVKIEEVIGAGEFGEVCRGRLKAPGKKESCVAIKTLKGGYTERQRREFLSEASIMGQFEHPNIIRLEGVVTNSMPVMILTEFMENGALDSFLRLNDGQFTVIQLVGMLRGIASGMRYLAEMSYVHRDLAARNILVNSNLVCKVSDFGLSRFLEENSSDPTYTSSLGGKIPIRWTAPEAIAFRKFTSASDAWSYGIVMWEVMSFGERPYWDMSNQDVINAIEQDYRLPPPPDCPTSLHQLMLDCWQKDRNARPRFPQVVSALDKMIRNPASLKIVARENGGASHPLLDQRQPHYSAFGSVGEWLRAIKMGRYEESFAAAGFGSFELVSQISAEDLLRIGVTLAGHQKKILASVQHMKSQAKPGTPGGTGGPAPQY
# [12] = target: T5, Ephrin type-B receptor 4 (Homo sapiens); conditions: at 10 µM
# [13] = target: Receptor tyrosine-protein kinase erbB-4 (Homo sapiens) (UniProt Q15303); conditions: at 10 µM
# [14] = target: Focal adhesion kinase 1 (Homo sapiens) (UniProt Q05397); conditions: at 1 µM
# Focal adhesion kinase 1 (Homo sapiens), sequence (Q05397 2-1052 limits assumed): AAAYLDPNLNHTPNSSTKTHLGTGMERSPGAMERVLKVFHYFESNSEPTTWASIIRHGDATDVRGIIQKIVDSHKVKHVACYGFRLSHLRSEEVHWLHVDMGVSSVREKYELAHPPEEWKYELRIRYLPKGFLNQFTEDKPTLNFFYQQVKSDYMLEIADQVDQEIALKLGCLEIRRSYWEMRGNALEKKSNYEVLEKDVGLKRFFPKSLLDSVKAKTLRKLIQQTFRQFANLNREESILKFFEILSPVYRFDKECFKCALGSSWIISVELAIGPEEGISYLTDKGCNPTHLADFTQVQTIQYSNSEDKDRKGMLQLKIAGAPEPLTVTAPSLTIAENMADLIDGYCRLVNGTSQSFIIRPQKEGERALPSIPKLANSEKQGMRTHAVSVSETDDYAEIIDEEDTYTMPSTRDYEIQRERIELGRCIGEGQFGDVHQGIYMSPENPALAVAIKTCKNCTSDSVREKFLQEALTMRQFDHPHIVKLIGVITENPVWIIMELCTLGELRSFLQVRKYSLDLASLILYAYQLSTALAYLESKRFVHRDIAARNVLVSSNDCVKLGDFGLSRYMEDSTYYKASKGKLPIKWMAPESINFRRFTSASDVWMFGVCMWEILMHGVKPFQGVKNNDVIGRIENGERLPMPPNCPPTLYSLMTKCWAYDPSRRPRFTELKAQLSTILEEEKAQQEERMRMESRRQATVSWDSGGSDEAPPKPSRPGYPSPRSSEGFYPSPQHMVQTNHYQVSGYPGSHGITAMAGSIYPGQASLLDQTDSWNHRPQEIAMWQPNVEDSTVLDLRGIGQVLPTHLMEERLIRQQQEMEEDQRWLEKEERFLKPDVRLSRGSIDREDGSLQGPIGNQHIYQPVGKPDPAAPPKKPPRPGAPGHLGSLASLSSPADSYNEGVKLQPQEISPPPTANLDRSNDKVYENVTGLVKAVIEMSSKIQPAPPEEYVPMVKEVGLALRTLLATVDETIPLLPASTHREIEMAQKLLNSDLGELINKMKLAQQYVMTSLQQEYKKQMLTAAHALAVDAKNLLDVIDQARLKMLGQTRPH
# Ephrin type-A receptor 5 (Homo sapiens), sequence (P54756 whole entry): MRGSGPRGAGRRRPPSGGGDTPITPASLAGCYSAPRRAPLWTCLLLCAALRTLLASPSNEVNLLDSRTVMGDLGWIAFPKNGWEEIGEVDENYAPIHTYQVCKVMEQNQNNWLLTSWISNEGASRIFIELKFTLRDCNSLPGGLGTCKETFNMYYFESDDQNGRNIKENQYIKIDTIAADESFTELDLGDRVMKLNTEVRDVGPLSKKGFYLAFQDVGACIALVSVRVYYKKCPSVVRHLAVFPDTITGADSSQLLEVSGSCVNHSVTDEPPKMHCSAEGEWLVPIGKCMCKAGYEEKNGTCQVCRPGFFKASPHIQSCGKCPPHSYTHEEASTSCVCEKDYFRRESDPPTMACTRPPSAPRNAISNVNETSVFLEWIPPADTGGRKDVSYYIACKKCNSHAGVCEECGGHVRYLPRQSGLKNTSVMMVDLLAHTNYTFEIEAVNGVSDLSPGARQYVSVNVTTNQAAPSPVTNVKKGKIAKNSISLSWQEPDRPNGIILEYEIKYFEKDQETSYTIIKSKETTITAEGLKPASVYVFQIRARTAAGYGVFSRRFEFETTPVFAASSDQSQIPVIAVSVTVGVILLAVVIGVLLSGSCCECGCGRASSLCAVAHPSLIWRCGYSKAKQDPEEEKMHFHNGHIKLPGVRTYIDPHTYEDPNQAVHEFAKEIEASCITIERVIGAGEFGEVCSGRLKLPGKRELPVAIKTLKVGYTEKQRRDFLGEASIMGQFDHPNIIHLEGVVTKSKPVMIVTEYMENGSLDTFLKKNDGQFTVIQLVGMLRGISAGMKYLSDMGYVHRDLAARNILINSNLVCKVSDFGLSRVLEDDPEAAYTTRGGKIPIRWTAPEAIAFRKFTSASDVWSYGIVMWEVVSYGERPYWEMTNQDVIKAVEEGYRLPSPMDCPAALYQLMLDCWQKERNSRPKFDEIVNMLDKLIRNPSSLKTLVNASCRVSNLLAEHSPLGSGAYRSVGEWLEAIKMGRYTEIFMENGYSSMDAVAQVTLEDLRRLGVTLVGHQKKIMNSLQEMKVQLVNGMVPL
# Receptor tyrosine-protein kinase erbB-4 (Homo sapiens), sequence (Q15303 whole entry): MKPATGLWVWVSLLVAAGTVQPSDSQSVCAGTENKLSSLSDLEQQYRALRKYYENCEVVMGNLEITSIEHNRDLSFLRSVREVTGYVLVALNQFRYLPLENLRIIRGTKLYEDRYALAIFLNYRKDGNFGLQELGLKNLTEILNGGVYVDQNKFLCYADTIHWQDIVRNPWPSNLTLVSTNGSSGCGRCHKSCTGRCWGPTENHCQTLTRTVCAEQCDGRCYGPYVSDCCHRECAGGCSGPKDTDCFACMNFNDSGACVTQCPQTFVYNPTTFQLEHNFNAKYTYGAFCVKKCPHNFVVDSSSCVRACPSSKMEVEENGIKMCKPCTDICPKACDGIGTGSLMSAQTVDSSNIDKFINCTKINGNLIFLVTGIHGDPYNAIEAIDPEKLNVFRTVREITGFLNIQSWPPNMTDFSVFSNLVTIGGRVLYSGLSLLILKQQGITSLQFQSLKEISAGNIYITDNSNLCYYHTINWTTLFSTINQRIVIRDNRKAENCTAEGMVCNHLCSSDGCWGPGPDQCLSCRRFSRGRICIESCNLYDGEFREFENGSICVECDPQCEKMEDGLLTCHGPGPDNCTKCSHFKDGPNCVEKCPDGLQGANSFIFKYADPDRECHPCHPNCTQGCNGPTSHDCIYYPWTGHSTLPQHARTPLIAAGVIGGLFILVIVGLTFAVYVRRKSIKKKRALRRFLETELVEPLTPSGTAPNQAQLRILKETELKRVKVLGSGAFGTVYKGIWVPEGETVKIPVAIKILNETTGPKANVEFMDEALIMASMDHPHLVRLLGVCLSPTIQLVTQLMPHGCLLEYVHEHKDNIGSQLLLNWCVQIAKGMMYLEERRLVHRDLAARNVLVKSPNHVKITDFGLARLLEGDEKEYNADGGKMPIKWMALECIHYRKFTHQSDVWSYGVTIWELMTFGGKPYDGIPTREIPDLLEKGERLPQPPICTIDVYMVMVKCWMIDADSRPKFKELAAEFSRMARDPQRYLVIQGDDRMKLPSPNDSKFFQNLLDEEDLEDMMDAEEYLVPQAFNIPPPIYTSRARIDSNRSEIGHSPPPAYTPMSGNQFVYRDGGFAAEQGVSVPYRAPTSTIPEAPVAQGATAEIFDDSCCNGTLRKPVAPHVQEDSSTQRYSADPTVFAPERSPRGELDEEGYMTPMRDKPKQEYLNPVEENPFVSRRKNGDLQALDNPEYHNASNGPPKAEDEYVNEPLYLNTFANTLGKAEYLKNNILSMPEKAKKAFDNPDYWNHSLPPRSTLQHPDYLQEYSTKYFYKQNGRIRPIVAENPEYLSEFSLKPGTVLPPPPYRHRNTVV
# Ephrin type-A receptor 4 (Homo sapiens), sequence (P54764 whole entry): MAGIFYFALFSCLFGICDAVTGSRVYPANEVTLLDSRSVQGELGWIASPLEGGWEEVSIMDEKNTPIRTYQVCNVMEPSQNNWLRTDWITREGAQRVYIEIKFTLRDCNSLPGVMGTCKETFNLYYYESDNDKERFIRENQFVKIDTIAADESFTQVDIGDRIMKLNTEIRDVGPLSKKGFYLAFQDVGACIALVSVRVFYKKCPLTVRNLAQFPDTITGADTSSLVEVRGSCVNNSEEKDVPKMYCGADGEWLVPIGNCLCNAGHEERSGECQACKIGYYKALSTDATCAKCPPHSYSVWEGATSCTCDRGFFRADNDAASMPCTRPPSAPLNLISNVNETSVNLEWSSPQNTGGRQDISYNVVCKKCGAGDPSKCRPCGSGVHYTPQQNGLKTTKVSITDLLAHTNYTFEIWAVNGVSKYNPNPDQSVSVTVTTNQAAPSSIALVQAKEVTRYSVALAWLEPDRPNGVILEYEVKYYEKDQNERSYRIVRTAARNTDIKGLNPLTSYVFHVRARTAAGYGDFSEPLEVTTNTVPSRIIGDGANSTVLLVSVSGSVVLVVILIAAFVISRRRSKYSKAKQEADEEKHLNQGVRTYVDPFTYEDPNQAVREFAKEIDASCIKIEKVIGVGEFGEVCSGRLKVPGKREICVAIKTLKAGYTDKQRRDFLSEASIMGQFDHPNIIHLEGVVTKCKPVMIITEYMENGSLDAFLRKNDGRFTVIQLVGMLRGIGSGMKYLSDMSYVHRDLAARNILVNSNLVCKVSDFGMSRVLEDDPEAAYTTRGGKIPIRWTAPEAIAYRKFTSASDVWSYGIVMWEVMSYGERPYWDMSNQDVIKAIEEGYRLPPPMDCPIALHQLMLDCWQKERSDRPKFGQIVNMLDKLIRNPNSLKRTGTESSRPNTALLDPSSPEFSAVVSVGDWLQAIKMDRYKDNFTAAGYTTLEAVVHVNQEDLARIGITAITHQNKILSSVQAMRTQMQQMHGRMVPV
compound,measurement,setting,value
CC(C)[C@H](CO)Nc1nc(Nc2cc(N)cc(Cl)c2)c2ncn(C(C)C)c2n1,residual activity,[1],52%
same,residual activity,[2],63%
same,residual activity,[3],86%
same,residual activity,[4],23%
same,residual activity,[5],93%
same,residual activity,[6],59%
same,residual activity,[7],92%
same,residual activity,[8],7%
same,residual activity,[9],92% (inactive)
same,residual activity,[10],116%
same,residual activity,[11],57%
same,residual activity,[12],6%
same,residual activity,[13],84%
same,residual activity,[14],42%
